Source: PubChem BioAssay (NCATS)
Inconclusive results are not listed. Where a call stands in place of a potency, no number is given. Active and inactive are the calls of the source. Unless noted, calls follow the shape of the full dose curve.

Experiments:
[1] = qHTS for Inhibitors of the Functional Ribonucleoprotein Complex (vRNP) of Lassa (LASV) Arenavirus: LASV Primary Screen - GLuc reporter signal (AID 1347082; calls by dose curve; tested in HEK293 reporter line; also: nearly all actives have a fitted effect of over 60% in size; also: potency is read from the fitted curve at half-maximal effect)
[2] = qHTS for Inhibitors of the Functional Ribonucleoprotein Complex (vRNP) of Lymphocytic Choriomeningitis Arenaviruses (LCMV): Viability assay - alamar blue signal for LCMV Primary Screen (AID 1347085; calls by dose curve; tested in HEK293 reporter line; also: nearly all actives have a fitted effect of over 80% in size)
[3] = biological target: Nucleoprotein (Lymphocytic choriomeningitis virus (strain Armstrong)) (UniProt P09992); assay: qHTS for Inhibitors of the Functional Ribonucleoprotein Complex (vRNP) of Lymphocytic Choriomeningitis Arenaviruses (LCMV): LCMV Primary Screen - GLuc reporter signal (AID 1347086); also: nearly all actives have a fitted effect of over 70% in size; also: potency is read from the fitted curve at half-maximal effect
Nucleoprotein (Lymphocytic choriomeningitis virus (strain Armstrong)), sequence (P09992 whole entry, looked up): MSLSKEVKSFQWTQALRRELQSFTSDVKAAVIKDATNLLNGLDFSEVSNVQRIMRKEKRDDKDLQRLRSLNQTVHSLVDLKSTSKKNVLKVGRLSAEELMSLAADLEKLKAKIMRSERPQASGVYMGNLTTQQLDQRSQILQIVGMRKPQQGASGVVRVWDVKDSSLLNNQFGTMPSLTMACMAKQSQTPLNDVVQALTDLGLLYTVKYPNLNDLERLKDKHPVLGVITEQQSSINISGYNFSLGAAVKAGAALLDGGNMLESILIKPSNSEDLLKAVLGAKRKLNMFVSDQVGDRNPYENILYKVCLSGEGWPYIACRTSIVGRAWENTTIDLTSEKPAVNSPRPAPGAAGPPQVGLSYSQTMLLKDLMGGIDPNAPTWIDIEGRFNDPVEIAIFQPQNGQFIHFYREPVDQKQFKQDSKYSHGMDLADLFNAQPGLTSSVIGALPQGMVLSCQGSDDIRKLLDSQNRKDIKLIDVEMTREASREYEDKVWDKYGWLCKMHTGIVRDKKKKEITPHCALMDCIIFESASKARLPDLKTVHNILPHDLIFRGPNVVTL

[4] = Cytotoxicity counterscreen for inhibitors of SARS-CoV-2 cell entry (AID 1645845); also: nearly all actives have a fitted effect of over 50% in size; also: potency is read from the fitted curve at half-maximal effect
Summary of the method: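 HEK293-ACE2 cells (Expi293F stably expressing human ACE2) seeded overnight, then compound for 1 h plus 48 h at 37C. Viability as ATP content by luminescence; normalized to wells with cells and media-only wells.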

[5] = Primary qHTS to identify inhibitors of SARS-CoV-2 cell entry (AID 1645846); conditions: activity change, negative = inhibition: at 57.1 µM (top of the series) unless noted; also: nearly all actives have a fitted effect of over 45% in size
Summary of the method: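 Entry measured by luciferase signal 48 h after adding SARS-CoV-2-S pseudotyped MLV particles to HEK293-ACE2 cells preincubated 1 h with compounds. Normalisation: bald particles and spike particles.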

[6] = Confirmatory qHTS for activators (rescue) of SARS-CoV-2 Cytopathic Effect (CPE) (AID 1508606); also: nearly all actives have a fitted effect of over 70% in size
[7] = Confirmatory qHTS to identify inhibitors of SARS-CoV-2 cell entry (AID 1645844); also: potency is read from the fitted curve at half-maximal effect; nearly all actives have a fitted effect of over 45% in size
Summary of the method: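 HEK293-ACE2 cells were pretreated 1 h with compound, then infected with MLV-based pseudoparticles bearing C-terminally truncated Wuhan-Hu-1 spike for 48 h at 37C; luciferase luminescence normalized to spike PP and bald PP wells.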

Q: For `C[C@@H]1C(=O)O[C@H]2[C@H](O)[C@@]34[C@H]5CC(C(C)(C)C)[C@]36[C@H](OC(=O)[C@H]6O)O[C@]4(C(=O)O5)[C@@]12O` (some centres undefined), which Potency [1] is on record?
A: inactive

Q: And the Potency [2]?
A: inactive

Q: What about the Potency [3] of the same compound?
A: inactive

Q: Which Potency [1] does the source give for `O=C(c1ccc(C=Cc2n[nH]c3ccccc23)cc1)N1CCNCC1` here?
A: inactive

Q: And the Potency [2]?
A: inactive

Q: What about the Potency [3] of the same compound?
A: inactive

Q: Which Potency [1] does the source give for `COc1ccc(C2CC(c3ccccc3)=NN2c2ccc(S(N)(=O)=O)cc2)cc1` (centres undefined) here?
A: inactive

Q: What about the Potency [2] of the same compound?
A: inactive

Q: What about the Potency [3] of the same compound?
A: inactive

Q: And the Potency [4]?
A: inactive

Q: What about the activity change, negative = inhibition [5] of the same compound?
A: -0.201%

Q: Which Potency [1] does the source give for `CCS(=O)(=O)N1CC(CC#N)(n2cc(-c3ncnc4[nH]ccc34)cn2)C1` here?
A: inactive

Q: What about the Potency [2] of the same compound?
A: inactive

Q: What about the Potency [3] of the same compound?
A: inactive

Q: With `COc1ccc(-c2oc3cc(OC)c(O)c(OC)c3c(=O)c2OC)cc1O` as the compound, how does the Potency [1] read?
A: inactive

Q: And the Potency [2]?
A: inactive

Q: What about the Potency [3] of the same compound?
A: inactive

Q: Which Potency [1] does the source give for `N[C@H](CSC(c1ccccc1)(c1ccccc1)c1ccccc1)C(=O)O` here?
A: inactive

Q: What about the Potency [2] of the same compound?
A: inactive

Q: And the Potency [3]?
A: inactive

Q: And the Potency [4]?
A: inactive

Q: And the activity change, negative = inhibition [5]?
A: -15.9%

Q: For `Nc1ncnc2c1nc(Cl)n2[C@@H]1O[C@H](CO)[C@@H](O)[C@@H]1O`, which Potency [1] is on record?
A: inactive

Q: What about the Potency [2] of the same compound?
A: inactive

Q: And the Potency [3]?
A: inactive

Q: What about the Potency [4] of the same compound?
A: inactive

Q: With `Clc1cc(Cl)cc(CNc2ncncc2-c2ccc3c(c2)OCO3)c1` as the compound, how does the Potency [1] read?
A: inactive

Q: And the Potency [2]?
A: inactive

Q: What about the Potency [3] of the same compound?
A: inactive

Q: What about the Potency [4] of the same compound?
A: inactive

Q: Which Potency [1] does the source give for `Cn1cc(-c2ccncc2)c(-c2ccc(OCc3ccc4ccccc4n3)cc2)n1` here?
A: 21.7 µM (active)

Q: And the Potency [2]?
A: inactive

Q: What about the Potency [3] of the same compound?
A: 21.7 µM (active)

Q: What about the Potency [6] of the same compound?
A: inactive

Q: For `CC=CC(C)=CC(C)C(=O)CC(O)CC1CC(=O)NC(=O)C1` (centres undefined), which Potency [1] is on record?
A: inactive

Q: What about the Potency [2] of the same compound?
A: inactive

Q: And the Potency [3]?
A: inactive

Q: For `O=C1NC(=O)C(=Cc2ccc3nccnc3c2)S1`, which Potency [1] is on record?
A: inactive

Q: And the Potency [2]?
A: inactive

Q: What about the Potency [3] of the same compound?
A: inactive

Q: Which Potency [1] does the source give for `COC1C(O)C(C)OC(OC2CCC3(C=O)C(CCC4C3CCC3(C)C(C5=CC(=O)OC5)CCC43O)C2)C1O` (centres undefined) here?
A: inactive

Q: And the Potency [2]?
A: inactive

Q: And the Potency [3]?
A: inactive

Q: Which Potency [1] does the source give for `COc1cc2c(Nc3ccc(NC(=O)c4ccccc4)cc3)ncnc2cc1OCCCN1CCOCC1` here?
A: inactive

Q: And the Potency [2]?
A: inactive

Q: And the Potency [3]?
A: inactive

Q: And the Potency [4]?
A: 31.6 µM (active)

Q: Which results are given for `Cn1c(=O)c(Oc2ccc(F)cc2F)cc2cnc(NC3CCOCC3)nc21`?
A: Potency [1]: inactive; Potency [2]: inactive; Potency [3]: inactive; Potency [4]: inactive; Potency [5]: inactive

Q: Which results are given for `CCN(CCO)CCCOc1ccc2c(Nc3cc(CC(=O)Nc4cccc(F)c4)[nH]n3)ncnc2c1`?
A: Potency [1]: inactive; Potency [2]: inactive; Potency [3]: inactive; Potency [7]: 0.681 µM (active); Potency [4]: inactive; activity change, negative = inhibition [5]: -58.3%

Q: For `C[C@H](NC(=O)C(C#N)=Cc1cccc(Br)n1)c1ccccc1`, which Potency [1] is on record?
A: inactive

Q: What about the Potency [2] of the same compound?
A: inactive

Q: What about the Potency [3] of the same compound?
A: inactive

Q: Which results are given for `COc1cc2c(oc(=O)c3cc(C)cc(OC)c32)c2c(C3OC(C)C(O)C(C)(O)C3O)ccc(O)c12` (centres undefined)?
A: Potency [1]: inactive; Potency [2]: inactive; Potency [3]: inactive
